Source: PubChem
The sample as a whole holds a higher share of hits than the screen did.
FBPA Giardia inh – qHTS Assay for Inhibitors of Fructose-1,6-bisphosphate Aldolase from Giardia Lamblia; purified Giardia FBPA; Potency, µM (titrated, usually from 59.6 µM), for inactives: top-dose activity, negative = inhibition, usual class: inhibitors; AID 2451, 2010; A8B2U2; 290,000 compounds, 0.71% hits; also: potency is read from the fitted curve at half-maximal effect; % is scaled to controls: 0 for no effect and ±100 for the full control effect; nearly all actives have a fitted effect of over 55% in size
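40 nM FBPA preincubated 10 min at RT with compound (up to 57.5 uM final), then substrate plus GAPDH/TPI/NAD/arsenate coupling and diaphorase/resazurin added. Fluorescence read after 20 min at RT, 525/598 nm.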
Shiga toxin inh – A qHTS for Small Molecule Inhibitors of Shiga Toxin | inhibition, % at 38.7 µM | 290,000 compounds, 9.2% hits | Vero cells, Shiga toxin protein synthesis inhibition reporter; in the data active = inhibition mostly above about 28%, no sharp cut-off; inactive = mostly below about 43%; also: 0% is about no effect
LmPK inh – qHTS Assay for Inhibitors of Leishmania Mexicana Pyruvate Kinase (LmPK); Q27686; purified LmPK, Kinase-Glo ATP luminescence, 1 h; Potency, µM (series often up to 57.5 µM), for inactives: at the highest dose activity change, negative = inhibition, actives largely listed as inhibitors; 290,000 compounds, 0.37% hits; AID 1721, 2009; also: potency is read from the fitted curve at half-maximal effect; % is scaled to controls: 0 for no effect and ±100 for the full control effect
Target sequence (Q27686 whole entry, looked up): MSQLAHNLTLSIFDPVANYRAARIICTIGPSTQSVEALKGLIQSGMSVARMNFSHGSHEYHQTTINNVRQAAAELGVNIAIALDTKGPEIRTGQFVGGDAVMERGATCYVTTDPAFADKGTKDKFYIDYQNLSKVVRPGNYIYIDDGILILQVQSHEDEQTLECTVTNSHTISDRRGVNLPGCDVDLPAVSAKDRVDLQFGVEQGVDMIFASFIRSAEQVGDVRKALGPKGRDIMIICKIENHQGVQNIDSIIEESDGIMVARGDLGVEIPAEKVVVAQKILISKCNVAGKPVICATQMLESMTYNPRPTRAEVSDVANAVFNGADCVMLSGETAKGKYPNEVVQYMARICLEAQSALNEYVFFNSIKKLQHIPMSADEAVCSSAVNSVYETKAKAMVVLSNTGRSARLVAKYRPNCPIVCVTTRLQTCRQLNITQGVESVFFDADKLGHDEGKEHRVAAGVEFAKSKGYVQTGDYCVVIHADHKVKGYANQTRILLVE
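Purified LmPK (0.1 nM) with 0.5 mM PEP and 0.1 mM ADP in imidazole buffer pH 7.2 with MgCl2/KCl, 1 h at room temperature. ATP formed was read by luciferase luminescence and normalized to no-enzyme and uninhibited controls.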
Cycloheximide cs – Cycloheximide Counterscreen for Small Molecule Inhibitors of Shiga Toxin; 300,000 compounds, 12% hits; cell reporter, cycloheximide protein synthesis inhibition counterscreen; max response, %; in the data active = max response mostly above about 13%, no sharp cut-off; inactive = mostly below about 14%; also: read at 38.3 µM for the half of the compounds with a filed dose; 0% is about no effect
Sm TGR inh – qHTS Assay for the Inhibitors of Schistosoma Mansoni Peroxiredoxins | purified TGR, DTNB reduction, TNB absorbance 405 nm | Schistosoma mansoni thioredoxin glutathione reductase (TGR), Q962Y6 | AID 485364, 2010 | 360,000 compounds, 3% hits | Potency, µM (series often up to 114 µM), inactives show top-dose activity change, negative = inhibition, most hits filed as inhibitors; also: potency is read from the fitted curve at half-maximal effect; % is scaled to controls: 0 for no effect and ±100 for the full control effect; nearly all actives have a fitted effect of over 60% in size
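TGR 20 nM + NADPH 100 uM (dispensed conc.), cpd preinc 15 min RT; start with NADPH (500 uM addition) then DTNB (15 mM addition). Kinetic TNB absorbance, 405 nm filter. Four-parameter Hill fit across titration.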
TbPYK inhibitor – qHTS of Trypanosoma Brucei Inhibitors; pyruvate kinase (Trypanosoma brucei), Q57TT1; TbPYK enzyme, Kinase-Glo Plus ATP luminescence, 45 min; Potency, µM (top dose mostly 76.8 µM), without a hit: at the highest dose activity, negative = inhibition, usual class: inhibitors; 410,000 compounds, 0.12% hits; AID 624173, 2012; also: potency is read from the fitted curve at half-maximal effect; % is scaled to controls: 0 for no effect and ±100 for the full control effect; nearly all actives have a fitted effect of over 50% in size
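Luminescence from Kinase-Glo Plus, added after a 45-minute room-temperature reaction, served as the end-point read-out. The enzyme and substrate were preincubated with compound before ADP (130 uM final) initiated turnover. Concentration-effect curves came from normalized qHTS data.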
Starred values were filed as active, the others as inactive; ? = inconclusive; . = no result shown; [ ] = dose if it differs, or a comment. Unless noted, calls follow the shape of the dose curve; as a rule, active = well fitted curve in the direction sought with a large enough effect; inconclusive = small, poorly fitted or top-dose-only effect, or another doubt; inactive = no such curve, though single readings can be large; an effect the other way counts as inactive or inconclusive.

SMILES	FBPA Giardia inh	Shiga toxin inh	LmPK inh	Cycloheximide cs	Sm TGR inh	TbPYK inhibitor
COc1cccc(N2CCN(Cc3nnc(-c4ccc5c(c4)OCO5)o3)CC2)c1	.	.	.	.	0.1%	3.2%
COc1ccc(NC(=O)c2ccccc2NC(=O)C2CCCO2)cc1 (configuration not stated)	-13.6%	49.4*	0.4%	23.6*	-9.5%	0.8%
COc1cc(CSc2ncc(CO)n2Cc2ccc(C)cc2)cc(OC)c1	.	.	.	.	-13.8%	-9.0%
COCC(=O)Nc1nc(-c2ccccc2)c(C)s1	-0.9%	26.2	-4.5%	-1.1	-1.7%	3.2%
CN(C(=O)c1cc2c(=O)n3ccccc3nc2n1C)C1CCCCC1	.	105.4*	-0.3%	62.3*	-4.3%	0.2%
Cc1ccc(OCC(=O)c2cc(C)c(C)cc2C)c([N+](=O)[O-])n1	-17.6%	18.9	4.4%	1.5	15.8µM*	-8.9%
COc1ccc(NC(=O)c2ccccc2NC(=O)C2CC=CCC2C(=O)O)cc1 (configuration not stated)	.	87.6*	-7.6%	41.0*	-3.3%	36.0%
Cc1ccccc1-c1ccc(Nc2ccc(N3CCOCC3)cc2)nn1	-29.6%	25.6	-10.6%	29.4*	0.2%	-4.4%
N/C(=N\OC(=O)c1cc(-c2ccccc2)nc2ccccc12)c1cccnc1	-4.5%	-7.3	3.2%	-5.0	3.2%	1.7%
CC(C)=CC(O)C/C(C)=C/COc1ccc2ccc(=O)oc2c1 (configuration not stated)	-1.1%	38.1	-0.1%	8.6*	-14.4%	-6.0%
CC(C)C[C@H]1CN([C@@H](Cc2ccccc2)CN2CCC[C@H]2CN2C(=O)C(=O)NC[C@@H]2Cc2ccc(O)cc2)C(=O)C(=O)N1CCc1ccccc1	.	.	.	.	.	2.9%
CN(C)C(=S)Nc1ccc(Br)c(Cl)c1	-4.1%	-1.9	2.2%	-0.8	8.8%	-2.3%
Cc1cccc(N2CCN(c3ncnc4c3cnn4-c3ccc(Cl)cc3)CC2C)c1 (configuration not stated)	.	.	.	.	9.0%	2.5%
COC(=O)[C@@H]1C[C@H]1[C@@H](NC(=O)c1cc(C)nn1C)c1ccccc1	10.4%	.	.	.	.	.
CCN(CC)CCN1C(=O)C(O)=C(C(=O)c2ccco2)C1c1ccccn1 (configuration not stated)	?	-6.0	1.3%	-4.9	44.7µM*	-0.5%
CCCSc1nnc(NC(=O)c2ccco2)s1	5.7%	108.8*	0.0%[11.5 µM]	24.4*	-0.2%	0.6%
CC(C)(C)NC(=O)CCCSc1nc2ccccc2s1	-3.5%	72.1*	-6.3%	46.7*	8.0%	-0.7%
CCOC(=O)C1(Cc2ccccc2C)CCCN(C(=O)c2ccc(C(C)=O)s2)C1 (configuration not stated)	.	.	.	.	.	4.7%
CCc1cc2c(=O)[nH]c(-c3ccccn3)nc2s1	14.0%	126.3*	-10.7%	88.9*	-6.9%	0.5%
Cc1cc2c(c(=O)o1)[C@H](O)[C@H]1O[C@@H]1C2=O	-4.1%[12.9 µM]	.	.	.	.	.
CC1SCC(NC(=O)c2ccc(Cl)cc2)CS1 (configuration not stated)	6.6%	48.8*	-0.9%	28.9*	-0.4%	-2.9%
Cc1ccc(S(=O)(=O)Oc2ccccc2/C=N/Nc2ccc(C(=O)O)cc2)cc1	1.2%	30.5	-1.8%	25.6*	2.7%	5.8%
COc1ccc(OCC(=O)O/N=C(\N)Cc2ccc(Cl)cc2Cl)cc1	-0.7%	-8.4	0.7%	-2.8	-0.9%	-2.2%
C=CCN1C(=CCO)[C@H]2C[C@H]3[C@@H]1CC[C@@]31c3ccccc3N3C=C4[C@@H]5N(/C=C/2[C@H]31)c1ccccc1[C@]51CC[C@H]2[C@H]1C[C@@H]4/C(=C/CO)N2CC=C	-6.2%[21.7 µM]	.	.	.	.	-15.4%[33.2 µM]
COc1cc(Cn2c(=O)c3c(OC)c(C)cnc3n(C)c2=O)cc(OC)c1	.	-10.4	-8.6%	-9.5	-0.8%	-0.8%
Cc1cc2c(s1)c1cnn(Cc3ccc(Cl)cc3)c(=O)c1n2C	.	-11.6	.	-9.8	.	.
